# Tests used:
# Assay in all cases: DAPPL (digital affinity profiling via proximity ligation, sequencing); 10 mM Tris-HCl pH 7.5, 50 mM NaCl, 1 mM DTT, 4% glycerol, room temperature, 30 min; GST-TFs on glutathione beads, 16-mer random dsDNA library, 0.1% formaldehyde crosslink after washing; high values mean tight binding
# Settings in all cases: protein: recombinant; tags: N-terminal GST; dsDNA, one strand shown
# FLI1 = biological target: T1, FLI1 (Homo sapiens, UniProt Q01543 1-452)
# T1 sequence: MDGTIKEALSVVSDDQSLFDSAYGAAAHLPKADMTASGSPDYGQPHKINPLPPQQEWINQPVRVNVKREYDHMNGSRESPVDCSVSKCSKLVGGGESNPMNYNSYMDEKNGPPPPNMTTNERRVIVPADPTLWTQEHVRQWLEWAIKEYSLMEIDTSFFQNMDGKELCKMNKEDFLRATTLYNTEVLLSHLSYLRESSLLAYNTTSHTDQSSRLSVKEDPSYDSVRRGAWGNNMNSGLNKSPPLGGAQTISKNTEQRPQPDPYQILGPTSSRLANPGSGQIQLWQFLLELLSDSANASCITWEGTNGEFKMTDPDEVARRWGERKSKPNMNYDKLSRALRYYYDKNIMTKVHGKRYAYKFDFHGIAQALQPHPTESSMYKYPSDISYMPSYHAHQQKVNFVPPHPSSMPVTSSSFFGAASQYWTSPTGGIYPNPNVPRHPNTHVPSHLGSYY
# In short: (§1)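 Sequencing on an Illumina NextSeq500 followed washing, crosslinking with 0.1% formaldehyde, proximity ligation (BsaI/T4 ligase, 1 h, 37 °C) and PCR amplification of pools that had been incubated for 30 min at room temperature with 200 nmole of a random double-stranded 16-mer DNA library in Tris/NaCl/DTT/glycerol buffer. Each pool held DNA-barcoded human transcription factors, expressed in yeast as GST fusions and captured on glutathione beads, plus a tag-only sample. Binding signal is a hexamer's read frequency for a factor divided by its frequency in the tag-only sample.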
# ELK1 = biological target: T2, ELK1 (Homo sapiens, UniProt P19419 1-428)
# T2 sequence: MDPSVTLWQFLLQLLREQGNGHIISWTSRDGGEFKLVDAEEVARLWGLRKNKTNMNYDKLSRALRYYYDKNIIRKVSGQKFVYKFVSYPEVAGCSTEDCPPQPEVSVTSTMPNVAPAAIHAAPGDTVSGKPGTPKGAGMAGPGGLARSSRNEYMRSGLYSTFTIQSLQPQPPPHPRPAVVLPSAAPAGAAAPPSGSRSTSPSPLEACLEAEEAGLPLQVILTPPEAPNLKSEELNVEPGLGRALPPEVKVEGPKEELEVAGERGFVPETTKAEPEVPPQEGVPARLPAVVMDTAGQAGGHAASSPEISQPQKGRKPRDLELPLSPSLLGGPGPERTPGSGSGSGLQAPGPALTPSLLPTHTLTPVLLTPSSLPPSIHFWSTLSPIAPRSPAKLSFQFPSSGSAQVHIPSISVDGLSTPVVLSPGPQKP
# In short: as §1
# GABPA = biological target: T3, GABPA (Homo sapiens, UniProt Q06546 1-454)
# T3 sequence: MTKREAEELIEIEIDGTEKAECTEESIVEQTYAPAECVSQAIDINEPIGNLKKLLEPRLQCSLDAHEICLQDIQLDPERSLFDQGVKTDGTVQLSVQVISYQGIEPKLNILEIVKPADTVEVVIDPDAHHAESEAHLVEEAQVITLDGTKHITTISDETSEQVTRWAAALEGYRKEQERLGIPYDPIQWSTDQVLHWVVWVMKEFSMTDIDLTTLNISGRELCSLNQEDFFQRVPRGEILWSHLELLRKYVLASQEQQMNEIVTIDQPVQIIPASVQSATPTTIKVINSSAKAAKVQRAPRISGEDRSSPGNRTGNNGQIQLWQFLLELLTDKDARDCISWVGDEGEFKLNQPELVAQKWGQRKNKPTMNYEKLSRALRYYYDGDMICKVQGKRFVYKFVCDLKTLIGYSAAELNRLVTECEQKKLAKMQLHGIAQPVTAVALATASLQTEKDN
# In short: as §1
# ERG = biological target: T4, ERG (Homo sapiens, UniProt P11308 1-479)
# T4 sequence: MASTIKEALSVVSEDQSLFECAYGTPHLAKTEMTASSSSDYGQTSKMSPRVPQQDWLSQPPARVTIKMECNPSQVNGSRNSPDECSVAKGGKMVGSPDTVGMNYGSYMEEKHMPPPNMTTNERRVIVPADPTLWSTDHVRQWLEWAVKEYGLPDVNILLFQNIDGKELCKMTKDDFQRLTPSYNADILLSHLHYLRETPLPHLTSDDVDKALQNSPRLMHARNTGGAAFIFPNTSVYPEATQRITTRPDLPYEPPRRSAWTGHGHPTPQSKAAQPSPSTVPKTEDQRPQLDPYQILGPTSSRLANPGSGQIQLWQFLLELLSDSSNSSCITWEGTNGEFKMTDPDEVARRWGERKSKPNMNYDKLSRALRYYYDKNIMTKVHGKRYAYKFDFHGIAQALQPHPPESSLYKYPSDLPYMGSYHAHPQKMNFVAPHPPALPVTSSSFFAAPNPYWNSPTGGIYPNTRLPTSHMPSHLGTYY
# In short: as §1
# ELF1 = ELF1 (Homo sapiens, UniProt P32519 1-619)
# Sequence of ELF1 (P32519 whole entry): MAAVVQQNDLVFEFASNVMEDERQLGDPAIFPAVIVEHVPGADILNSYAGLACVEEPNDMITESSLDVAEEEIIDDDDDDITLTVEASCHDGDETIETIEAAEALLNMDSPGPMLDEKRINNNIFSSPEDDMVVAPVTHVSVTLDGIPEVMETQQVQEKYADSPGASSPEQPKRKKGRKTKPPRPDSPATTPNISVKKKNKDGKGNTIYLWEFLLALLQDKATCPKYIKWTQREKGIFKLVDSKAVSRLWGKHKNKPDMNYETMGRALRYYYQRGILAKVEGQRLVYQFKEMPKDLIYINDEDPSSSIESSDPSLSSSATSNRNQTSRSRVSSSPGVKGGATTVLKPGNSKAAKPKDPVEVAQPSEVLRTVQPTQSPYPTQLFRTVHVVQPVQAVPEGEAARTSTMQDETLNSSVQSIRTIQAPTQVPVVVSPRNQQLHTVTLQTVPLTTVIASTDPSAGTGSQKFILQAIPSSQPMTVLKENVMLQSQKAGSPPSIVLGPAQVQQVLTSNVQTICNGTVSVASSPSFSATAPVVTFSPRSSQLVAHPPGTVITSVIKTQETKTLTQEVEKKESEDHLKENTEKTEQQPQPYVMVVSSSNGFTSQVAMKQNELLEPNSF
# In short: as §1
# EHF = biological target: T5, EHF (Homo sapiens, UniProt Q9NZC4 1-300)
# T5 sequence: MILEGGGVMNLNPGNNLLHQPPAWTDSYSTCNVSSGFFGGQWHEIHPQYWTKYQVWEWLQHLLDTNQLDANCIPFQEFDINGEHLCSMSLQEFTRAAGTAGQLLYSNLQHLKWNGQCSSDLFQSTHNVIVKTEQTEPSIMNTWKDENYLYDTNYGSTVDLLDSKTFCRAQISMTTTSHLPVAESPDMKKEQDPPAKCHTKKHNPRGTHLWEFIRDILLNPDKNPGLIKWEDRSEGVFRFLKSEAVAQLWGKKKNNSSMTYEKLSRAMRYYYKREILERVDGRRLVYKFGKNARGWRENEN
# In short: as §1
# SPI1 = SPI1 (Homo sapiens, UniProt P17947 1-270)
# In short: as §1
# SPIB = SPIB (Homo sapiens, UniProt Q01892 1-262)
# Sequence of SPIB (Q01892 whole entry): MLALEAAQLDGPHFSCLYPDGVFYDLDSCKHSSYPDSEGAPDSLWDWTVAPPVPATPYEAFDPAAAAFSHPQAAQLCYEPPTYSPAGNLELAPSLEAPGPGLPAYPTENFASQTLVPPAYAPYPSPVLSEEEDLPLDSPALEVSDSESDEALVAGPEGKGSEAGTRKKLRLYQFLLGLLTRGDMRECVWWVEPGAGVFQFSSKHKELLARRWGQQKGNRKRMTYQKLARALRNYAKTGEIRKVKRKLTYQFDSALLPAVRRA
# In short: as §1
# ELK3 = biological target: T6, ELK3 (Homo sapiens, UniProt P41970 1-407)
# T6 sequence: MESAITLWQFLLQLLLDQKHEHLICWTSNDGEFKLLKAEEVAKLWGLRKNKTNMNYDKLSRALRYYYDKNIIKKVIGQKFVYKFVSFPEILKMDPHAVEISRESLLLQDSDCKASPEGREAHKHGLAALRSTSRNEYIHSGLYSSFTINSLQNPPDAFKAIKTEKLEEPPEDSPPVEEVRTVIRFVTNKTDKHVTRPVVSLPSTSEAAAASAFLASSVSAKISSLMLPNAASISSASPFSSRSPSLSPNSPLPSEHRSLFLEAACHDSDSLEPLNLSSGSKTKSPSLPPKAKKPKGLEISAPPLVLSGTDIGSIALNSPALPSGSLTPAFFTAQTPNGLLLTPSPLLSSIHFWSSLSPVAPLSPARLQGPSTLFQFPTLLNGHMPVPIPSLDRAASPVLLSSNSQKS
# In short: as §1
# FEV = biological target: T7, FEV (Homo sapiens, UniProt Q99581 1-238)
# T7 sequence: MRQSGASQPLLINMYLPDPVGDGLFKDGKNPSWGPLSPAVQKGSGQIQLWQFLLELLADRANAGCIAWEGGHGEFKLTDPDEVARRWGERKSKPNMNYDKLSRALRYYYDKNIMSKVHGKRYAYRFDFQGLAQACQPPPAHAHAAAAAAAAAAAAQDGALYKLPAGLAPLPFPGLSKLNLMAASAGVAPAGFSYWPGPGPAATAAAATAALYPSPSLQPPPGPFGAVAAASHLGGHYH
# In short: as §1
# ETV5 = ETV5 (Homo sapiens, UniProt P41161 1-510)
# Sequence of ETV5 (P41161 whole entry): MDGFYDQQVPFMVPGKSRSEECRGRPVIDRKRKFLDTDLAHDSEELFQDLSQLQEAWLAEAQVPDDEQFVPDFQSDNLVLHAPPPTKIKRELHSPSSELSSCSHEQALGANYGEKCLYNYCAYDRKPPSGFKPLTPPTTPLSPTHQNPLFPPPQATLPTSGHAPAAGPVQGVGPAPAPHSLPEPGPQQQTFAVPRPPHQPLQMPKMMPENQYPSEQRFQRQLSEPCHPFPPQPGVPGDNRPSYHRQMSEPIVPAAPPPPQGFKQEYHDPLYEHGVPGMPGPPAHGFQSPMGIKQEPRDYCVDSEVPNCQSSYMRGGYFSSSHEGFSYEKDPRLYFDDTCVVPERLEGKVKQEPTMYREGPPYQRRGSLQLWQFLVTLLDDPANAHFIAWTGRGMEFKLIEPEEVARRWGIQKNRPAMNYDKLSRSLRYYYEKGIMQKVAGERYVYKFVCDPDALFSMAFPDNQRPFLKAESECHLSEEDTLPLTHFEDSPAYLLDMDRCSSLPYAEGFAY
# In short: as §1
# ELF4 = ELF4 (Homo sapiens, UniProt Q99607 1-663)
# Sequence of ELF4 (Q99607 whole entry): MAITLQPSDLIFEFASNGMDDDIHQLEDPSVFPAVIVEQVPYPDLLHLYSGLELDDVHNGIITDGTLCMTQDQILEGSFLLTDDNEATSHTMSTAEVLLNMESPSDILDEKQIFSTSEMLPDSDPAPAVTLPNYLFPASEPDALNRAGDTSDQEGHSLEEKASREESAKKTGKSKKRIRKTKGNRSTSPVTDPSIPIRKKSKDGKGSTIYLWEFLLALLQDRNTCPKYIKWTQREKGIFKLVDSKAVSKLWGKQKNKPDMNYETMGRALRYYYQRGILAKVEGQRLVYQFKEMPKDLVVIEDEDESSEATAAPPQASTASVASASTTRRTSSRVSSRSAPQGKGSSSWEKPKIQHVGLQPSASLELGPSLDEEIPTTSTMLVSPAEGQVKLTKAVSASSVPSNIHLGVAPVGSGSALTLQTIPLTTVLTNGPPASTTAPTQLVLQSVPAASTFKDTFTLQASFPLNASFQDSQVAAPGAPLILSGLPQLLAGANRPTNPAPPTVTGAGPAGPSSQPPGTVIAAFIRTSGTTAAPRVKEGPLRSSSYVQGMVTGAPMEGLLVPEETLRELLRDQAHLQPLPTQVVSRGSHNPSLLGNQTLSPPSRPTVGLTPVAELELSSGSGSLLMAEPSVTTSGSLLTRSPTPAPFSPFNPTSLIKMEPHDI
# In short: as §1
# ETV1 = ETV1 (Homo sapiens, UniProt P50549 1-477)
# Sequence of ETV1 (P50549 whole entry): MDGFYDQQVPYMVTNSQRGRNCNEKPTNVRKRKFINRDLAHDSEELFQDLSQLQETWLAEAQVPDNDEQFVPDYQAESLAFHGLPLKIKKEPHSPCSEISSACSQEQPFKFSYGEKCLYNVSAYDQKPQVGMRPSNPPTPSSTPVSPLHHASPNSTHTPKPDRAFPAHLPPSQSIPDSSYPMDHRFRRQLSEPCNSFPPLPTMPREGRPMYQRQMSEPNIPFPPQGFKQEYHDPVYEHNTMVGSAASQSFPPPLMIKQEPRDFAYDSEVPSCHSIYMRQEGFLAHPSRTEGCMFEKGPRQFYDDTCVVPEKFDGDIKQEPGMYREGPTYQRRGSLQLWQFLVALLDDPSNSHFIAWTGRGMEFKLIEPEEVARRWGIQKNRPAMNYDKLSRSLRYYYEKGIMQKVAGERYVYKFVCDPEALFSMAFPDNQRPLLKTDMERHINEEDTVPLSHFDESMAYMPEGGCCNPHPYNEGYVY
# In short: as §1
# ERF = biological target: T8, ERF (Homo sapiens, UniProt P50548 1-548)
# T8 sequence: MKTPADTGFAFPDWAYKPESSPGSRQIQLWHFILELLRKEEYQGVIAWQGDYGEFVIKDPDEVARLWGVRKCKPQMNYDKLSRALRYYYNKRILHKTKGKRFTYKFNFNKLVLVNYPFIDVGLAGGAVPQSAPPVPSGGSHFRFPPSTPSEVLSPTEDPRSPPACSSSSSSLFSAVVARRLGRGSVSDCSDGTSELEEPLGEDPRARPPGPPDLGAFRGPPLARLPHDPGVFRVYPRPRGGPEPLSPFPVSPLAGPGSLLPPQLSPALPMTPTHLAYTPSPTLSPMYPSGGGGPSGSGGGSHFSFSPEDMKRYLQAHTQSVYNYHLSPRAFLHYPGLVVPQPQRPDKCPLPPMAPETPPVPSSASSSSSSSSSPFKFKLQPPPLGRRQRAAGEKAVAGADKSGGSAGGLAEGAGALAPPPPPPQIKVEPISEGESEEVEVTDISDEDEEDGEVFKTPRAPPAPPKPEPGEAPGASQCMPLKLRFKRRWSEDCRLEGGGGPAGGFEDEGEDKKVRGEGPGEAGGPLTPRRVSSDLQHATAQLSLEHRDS
# In short: as §1
# ETV3L = biological target: T9, ETV3L (Homo sapiens, UniProt Q6ZN32 1-361)
# T9 sequence: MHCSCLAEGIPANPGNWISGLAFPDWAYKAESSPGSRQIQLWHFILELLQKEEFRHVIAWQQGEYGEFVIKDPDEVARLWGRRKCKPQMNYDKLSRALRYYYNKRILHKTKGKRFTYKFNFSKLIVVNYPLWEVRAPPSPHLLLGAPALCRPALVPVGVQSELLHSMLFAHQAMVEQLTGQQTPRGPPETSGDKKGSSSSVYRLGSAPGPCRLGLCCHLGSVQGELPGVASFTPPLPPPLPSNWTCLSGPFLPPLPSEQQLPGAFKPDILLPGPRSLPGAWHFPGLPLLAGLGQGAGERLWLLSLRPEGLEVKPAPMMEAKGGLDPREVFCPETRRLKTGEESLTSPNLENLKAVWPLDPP
# In short: as §1
# ETS2 = biological target: T10, ETS2 (Homo sapiens, UniProt P15036 1-469)
# T10 sequence: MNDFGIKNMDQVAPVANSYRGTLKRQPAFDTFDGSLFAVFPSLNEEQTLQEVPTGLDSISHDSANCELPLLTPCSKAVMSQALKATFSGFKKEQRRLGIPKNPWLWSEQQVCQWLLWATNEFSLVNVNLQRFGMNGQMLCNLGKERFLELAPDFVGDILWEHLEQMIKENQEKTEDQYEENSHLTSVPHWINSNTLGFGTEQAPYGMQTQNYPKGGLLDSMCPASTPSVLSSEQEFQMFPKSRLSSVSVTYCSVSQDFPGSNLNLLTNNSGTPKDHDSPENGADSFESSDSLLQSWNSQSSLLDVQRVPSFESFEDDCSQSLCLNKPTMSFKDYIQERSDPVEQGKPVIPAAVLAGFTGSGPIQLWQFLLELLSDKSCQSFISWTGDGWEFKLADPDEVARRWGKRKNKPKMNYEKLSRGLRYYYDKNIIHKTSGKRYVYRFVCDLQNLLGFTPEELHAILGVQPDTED
# In short: as §1
# SPDEF = biological target: T11, SPDEF (Homo sapiens, UniProt O95238 1-335)
# T11 sequence: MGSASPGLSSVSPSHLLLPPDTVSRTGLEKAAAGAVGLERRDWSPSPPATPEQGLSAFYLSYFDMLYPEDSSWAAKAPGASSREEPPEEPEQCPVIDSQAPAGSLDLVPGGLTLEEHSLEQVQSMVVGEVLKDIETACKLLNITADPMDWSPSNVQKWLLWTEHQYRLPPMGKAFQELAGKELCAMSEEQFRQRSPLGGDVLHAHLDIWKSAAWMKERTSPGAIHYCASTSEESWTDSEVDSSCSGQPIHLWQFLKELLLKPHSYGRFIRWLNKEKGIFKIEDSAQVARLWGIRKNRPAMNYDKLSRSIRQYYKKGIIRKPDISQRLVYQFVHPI
# In short: as §1
# ETV3 = biological target: T12, ETV3 (Homo sapiens, UniProt P41162-2 1-143)
# T12 sequence: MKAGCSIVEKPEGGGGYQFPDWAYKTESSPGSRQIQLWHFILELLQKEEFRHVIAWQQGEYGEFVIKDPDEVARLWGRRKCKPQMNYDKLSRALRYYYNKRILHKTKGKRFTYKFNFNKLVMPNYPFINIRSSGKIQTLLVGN
# In short: as §1
# ETV6 = ETV6 (Homo sapiens, UniProt P41212 1-452)
# Sequence of ETV6 (P41212 whole entry): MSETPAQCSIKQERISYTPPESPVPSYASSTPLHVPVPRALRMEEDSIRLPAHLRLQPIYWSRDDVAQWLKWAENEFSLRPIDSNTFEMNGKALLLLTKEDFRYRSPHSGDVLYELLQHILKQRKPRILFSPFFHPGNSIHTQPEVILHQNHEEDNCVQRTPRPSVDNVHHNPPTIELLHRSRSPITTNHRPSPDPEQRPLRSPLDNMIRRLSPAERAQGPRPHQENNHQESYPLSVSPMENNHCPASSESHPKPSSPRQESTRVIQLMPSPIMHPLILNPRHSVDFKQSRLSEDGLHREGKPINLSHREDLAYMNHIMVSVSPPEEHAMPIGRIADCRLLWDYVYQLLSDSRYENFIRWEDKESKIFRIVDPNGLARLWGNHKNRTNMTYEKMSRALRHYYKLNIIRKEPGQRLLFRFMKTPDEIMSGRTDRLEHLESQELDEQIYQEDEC
# In short: as §1
sequence,measurement,setting,value
GTTGTT,binding signal,FLI1,"1.17 fold enrichment (6-mer frequency, TF over GST control)"
same,binding signal,ELK1,"1.12 fold enrichment (6-mer frequency, TF over GST control)"
same,binding signal,GABPA,"1.04 fold enrichment (6-mer frequency, TF over GST control)"
same,binding signal,ERG,"1.02 fold enrichment (6-mer frequency, TF over GST control)"
same,binding signal,ELF1,"1.09 fold enrichment (6-mer frequency, TF over GST control)"
same,binding signal,EHF,"1.12 fold enrichment (6-mer frequency, TF over GST control)"
same,binding signal,SPI1,"1.09 fold enrichment (6-mer frequency, TF over GST control)"
same,binding signal,SPIB,"1.22 fold enrichment (6-mer frequency, TF over GST control)"
same,binding signal,ELK3,"1.1 fold enrichment (6-mer frequency, TF over GST control)"
same,binding signal,FEV,"1.1 fold enrichment (6-mer frequency, TF over GST control)"
same,binding signal,ETV5,"1.02 fold enrichment (6-mer frequency, TF over GST control)"
same,binding signal,ELF4,"1.04 fold enrichment (6-mer frequency, TF over GST control)"
same,binding signal,ETV1,"1.14 fold enrichment (6-mer frequency, TF over GST control)"
same,binding signal,ERF,"1.06 fold enrichment (6-mer frequency, TF over GST control)"
same,binding signal,ETV3L,"1.14 fold enrichment (6-mer frequency, TF over GST control)"
same,binding signal,ETS2,"1.06 fold enrichment (6-mer frequency, TF over GST control)"
same,binding signal,SPDEF,"1.12 fold enrichment (6-mer frequency, TF over GST control)"
same,binding signal,ETV3,"1.11 fold enrichment (6-mer frequency, TF over GST control)"
same,binding signal,ETV6,"1.09 fold enrichment (6-mer frequency, TF over GST control)"
